# Assay results as given in PubChem BioAssay (NCATS).
# Inconclusive results are not listed. Where a call stands in place of a potency, no number is given. Active and inactive are the calls of the source. Calls follow the shape of the dose curve; as a rule, active = well fitted curve in the direction sought with a large enough effect; inconclusive = small, poorly fitted or top-dose-only effect, or another doubt; inactive = no such curve, though single readings can be large; an effect the other way counts as inactive or inconclusive.
# Tests used:
# [1] = qHTS assay to identify small molecule inhibitors of chordoma cells - UCH-1 (AID 1259355); details: UCH-1 chordoma viability, CellTiter-Glo, 48 h, combination, with auranofin plus four topoisomerase inhibitors; series mostly up to 46.1 µM; also: nearly all actives have a fitted effect of over 55% in size
# Method in brief: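 Screening used approved and investigational drugs in 15-point titration against 800 seeded cells per well. A fixed combination of auranofin with camptothecin, doxorubicin, rubitecan and topotecan followed compound addition, and growth was scored by CellTiter-Glo after 48hr.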
# [2] = qHTS assay to identify small molecule inhibitors of chordoma cells - UCH-2 (AID 1259356); details: UCH-2 chordoma viability, CellTiter-Glo ATP luminescence, 48 h; series mostly up to 46.1 µM
# [3] = P-glycoprotein substrates identified in KB-8-5-11 adenocarcinoma cell line, qHTS therapeutic library screen (AID 1346987); details: KB-8-5-11 (P-gp overexpressing) viability, CellTiter-Glo, 72 h; series mostly up to 44.5 µM; also: nearly all actives have a fitted effect of over 65% in size; also: potency is read from the fitted curve at half-maximal effect
# Method in brief: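 Luminescence from CellTiter-Glo, read 5 min after addition, quantified survival of KB-8-5-11 (P-gp-overexpressing) cells exposed to compounds for 72 h. AC50 was derived from concentration-response curves.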
# [4] = Identifying Small Molecule Inhibitors of Pancreatic Cancer Stem Cells (SN12C, Adherent) (AID 1259358); details: viability/growth inhibition; series mostly up to 46.1 µM;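 also: cell survival measured after 48 h of compound exposure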; also: potency is read from the fitted curve at half-maximal effect
# Method in brief: (§1)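 Spheroids grown 14 days in stem cell media on hydrogel-coated nonadherent plates; 2D lines seeded directly. Compounds added after 4 h attachment, 48 h at 37C, 5% CO2; CellTiter-Glo luminescence normalized to DMSO (no inhibition) and no-cell wells (full inhibition).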
# [5] = Identifying Small Molecule Inhibitors of Pancreatic Cancer Stem Cells (A278, Adherent) (AID 1259361); details: series mostly up to 46.1 µM;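 also: viability read after 48 h compound exposure; nearly all actives have a fitted effect of over 35% in size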
# Method in brief: as §1
# [6] = Identifying Small Molecule Inhibitors of Pancreatic Cancer Stem Cells (A2780, Spheroid) (AID 1259357); details: Potency: A2780 spheroid viability; series mostly up to 46.1 µM;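 also: spheroids pre-formed over 14 days in stem cell medium on hydrogel; compound exposure lasted 48 h before the ATP luminescence read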
# Method in brief: (§2)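 Luminescent ATP readout (CellTiter-Glo) quantifies surviving cells after a 48 h drug incubation. Normalization uses DMSO wells as no inhibition and media-only wells as full inhibition; bortezomib served as positive control.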
# [7] = Identifying Small Molecule Inhibitors of Pancreatic Cancer Stem Cells (SN12C, Spheroid) (AID 1259360); details: Potency: SN12C spheroid viability; series mostly up to 46.1 µM
# Method in brief: as §2
compound,measurement,setting,value
CCCc1cc(=O)[nH]c(=S)[nH]1,Potency,[1],inactive
same,Potency,[2],inactive
same,Potency,[3],inactive
O=C(O)CCNC(=O)c1ccc(N=Nc2ccc(O)c(C(=O)O)c2)cc1,Potency,[1],inactive
same,Potency,[2],inactive
same,Potency,[3],inactive
CCCCN(CCCC)CCC(O)c1cc2c(Cl)cc(Cl)cc2c2cc(C(F)(F)F)ccc12 (stereo unspecified),Potency,[2],inactive
O=C(CCc1ccc(O)cc1)c1c(O)cc(O)cc1O,Potency,[3],inactive
CC(=O)Nc1ccc(O)cc1,Potency,[3],inactive
O=C1CCc2ccc(OCCCCN3CCN(c4cccc(Cl)c4Cl)CC3)cc2N1,Potency,[2],inactive
same,Potency,[3],inactive
COc1cc(Nc2c(C#N)cnc3cc(OCCCN4CCN(C)CC4)c(OC)cc23)c(Cl)cc1Cl,Potency,[4],26.4 µM (active)
same,IC50 (viability decrease),[5],23.5 µM (active)
same,Potency,[3],inactive
Nc1nc(OCc2ccccc2)c2[nH]cnc2n1,Potency,[3],inactive
CCN(CC)CCOc1ccc(Cc2ccccc2)cc1,Potency,[1],inactive
same,Potency,[2],inactive
same,Potency,[3],inactive
CC(=O)NC[C@H]1CN(c2ccc(N3CCOCC3)c(F)c2)C(=O)O1,Potency,[1],inactive
same,Potency,[2],inactive
same,Potency,[3],inactive
Cc1ncc([N+](=O)[O-])n1CC(C)O (stereo unspecified),Potency,[1],inactive
same,Potency,[2],inactive
same,Potency,[3],inactive
CCOC(=O)C1=C(O)C(=O)N(Cc2ccccc2)C1,Potency,[6],inactive
same,Potency,[4],inactive
same,Potency,[7],inactive
same,Potency,[3],inactive
CS(=O)(=O)OCCCCOS(C)(=O)=O,Potency,[1],inactive
same,Potency,[2],inactive
same,Potency,[3],inactive
O=C1c2c(O)cc(O)cc2OC(c2ccc(O)c(O)c2)C1O (stereo unspecified),Potency,[3],inactive
CC1(C)C(=O)N(CCN2CCC(C(=O)c3ccc(F)cc3)CC2)c2ccccc21,Potency,[3],inactive
Clc1ccc(C(Cn2ccnc2)OCc2ccsc2Cl)c(Cl)c1 (stereo unspecified),Potency,[1],inactive
same,Potency,[2],inactive
same,Potency,[3],18.4 µM (active)
